This is an account of results in PubChem BioAssay AID1946 (Johns Hopkins Ion Channel Center, 2009).

The campaign covered roughly 2,400 compounds. About 180 (7.5%) were called active. This is one part of a sample in which actives are shown more often than they occur. A number with no mark means an inactive call.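 Rule for the calls: active = readout below zero, meaning a drop past 3 SD under the dofetilide-free negative control mean; inactive = the rest.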

This assay deals with Potassium voltage-gated channel subfamily KQT member 2 (Rattus norvegicus) (UniProt O88943). Kind of assay: rat KCNQ2 channel inhibition by compounds alone, confirmation, counter-screen for hERG block protector project, cell-based, CHO, FluxOR thallium flux (AID 1946). To be noted: CHO-KCNQ2 cells, FluxOR thallium flux fluorescence; at 10 µM; active compounds read low; zero marks the 3-SD hit cutoff.
Sequence of Potassium voltage-gated channel subfamily KQT member 2 (Rattus norvegicus) (O88943 whole entry, looked up): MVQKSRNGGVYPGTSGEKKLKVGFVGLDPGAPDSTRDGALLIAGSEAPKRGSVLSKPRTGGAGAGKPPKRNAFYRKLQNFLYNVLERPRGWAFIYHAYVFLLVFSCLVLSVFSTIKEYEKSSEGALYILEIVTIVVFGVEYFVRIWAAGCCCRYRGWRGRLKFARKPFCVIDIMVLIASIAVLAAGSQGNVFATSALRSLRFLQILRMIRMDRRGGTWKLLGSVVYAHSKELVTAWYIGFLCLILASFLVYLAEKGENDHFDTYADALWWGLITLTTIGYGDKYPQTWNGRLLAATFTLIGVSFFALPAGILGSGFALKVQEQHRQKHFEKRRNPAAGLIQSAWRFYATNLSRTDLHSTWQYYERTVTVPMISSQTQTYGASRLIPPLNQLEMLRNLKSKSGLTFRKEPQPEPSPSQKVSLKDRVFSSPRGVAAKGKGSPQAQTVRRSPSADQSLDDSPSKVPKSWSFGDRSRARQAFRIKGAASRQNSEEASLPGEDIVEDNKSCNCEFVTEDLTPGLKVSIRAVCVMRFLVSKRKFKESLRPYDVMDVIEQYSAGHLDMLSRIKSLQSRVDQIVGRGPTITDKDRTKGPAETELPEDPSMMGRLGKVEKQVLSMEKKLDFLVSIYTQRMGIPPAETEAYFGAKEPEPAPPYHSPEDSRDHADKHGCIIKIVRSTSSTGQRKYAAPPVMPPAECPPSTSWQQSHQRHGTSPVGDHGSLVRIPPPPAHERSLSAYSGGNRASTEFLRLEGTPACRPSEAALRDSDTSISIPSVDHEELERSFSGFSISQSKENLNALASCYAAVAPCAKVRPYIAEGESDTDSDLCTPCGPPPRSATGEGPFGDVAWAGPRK
For the molecule `S=c1[nH]cc(Cc2ccccc2)s1`, the activity change vs negative control is 25.1%.
The figure for `Cc1ccc(-c2csc3nc[nH]c(=S)c23)cc1` is 62.4%; for `N#Cc1c(NC(=O)c2cc(-n3cnnc3)ccc2Cl)sc2c1CCCC2` it is 13%; for `Cc1onc(-c2ccccc2)c1C(=O)NC(=S)Nc1sc2c(c1C#N)CCCC2` it is 10.5%.
The result for `CCOC(=O)Cc1nc2ccccc2o1` reads 11.7%; that for `O=C(COc1ccc(Br)cc1Br)NC(=S)N1CCCc2ccccc21`, -2.3% (active); that for `O=S(=O)(c1ccc(F)cc1)N1CCN(c2ccc(F)cc2)CC1`, 0.8%.
The figure for `C=CCn1c(=S)[nH]c2ccc(Br)cc2c1=O` is 40.2%; for `CCn1c(=S)[nH]c2c(c1=O)C(C)(C)Cc1ccccc1-2` it is 49.8%; for `O=C(NC(=S)NCCc1ccc(Cl)cc1)c1ccco1` it is 23.7%.
On to `Cc1ccc(OC(=O)c2sc3ncn(C)c(=O)c3c2C)cc1`, for which the activity change vs negative control was -1.4% (active).
On to `COC(=O)c1ccc(CSc2ncnc3sc(C)c(C)c23)o1`, for which the activity change vs negative control was 23%.
The result for `COc1ccccc1NC(=O)C1CCCN1C(=O)Nc1ccc(F)cc1` (stereo not given) reads 1.7%; that for `COc1ccc(CS(=O)(=O)CC2(O)CCN(C(=O)c3cccc(C(F)(F)F)c3)CC2)cc1`, -2.4% (active).
As for `CCc1ccc(S(=O)(=O)NC(=S)NC2CCCCC2)cc1`, the activity change vs negative control was 83.7%.
The figure for `O=C(Nn1c(O)c(C=C2N=c3ccccc3=N2)sc1=S)c1cccc(Cl)c1` is 6.4%; for `Cc1ccccc1Cn1nc(C)c(NC(=O)c2ccccc2)c1C` it is 73%.
The result for `Cc1ccc(-n2ncc3c(SCC(=O)NNC(=O)c4ccco4)ncnc32)cc1` reads 35.7%; that for `O=c1c2cc(Br)ccc2nc(-c2ccc([N+](=O)[O-])cc2)n1O`, 66.7%; that for `Cc1ccc(C2c3c(-c4ccccc4O)n[nH]c3C(=O)N2Cc2ccncc2)cc1` (stereo not given), 10.7%.
The figure for `COc1cc(/C=C2/OC(=O)c3cc([N+](=O)[O-])ccc32)cc(OC)c1OC` is -0.9% (active).
Take `COc1ccc(OCC(=O)NNC(=O)C(=O)Nc2ccc(C)cc2)cc1`: the activity change vs negative control was 7.7%.
As for `COc1ccc(-c2cc(C(=O)N3CCCC3)no2)cc1OC`, the activity change vs negative control is 24%.
The result for `Cc1ccc(NC(=O)CN2C(=O)S/C(=C/c3ccc(-c4cc(C(=O)O)ccc4C)o3)C2=O)cc1C` reads 4.8%; that for `O=C(O)CSCc1c(F)cccc1Cl`, -3.5% (active); that for `CCOC(=O)C(C)Sc1nc2c(c(-c3cccs3)c1C#N)CCC2` (stereo not given), 6.3%.
The figure for `O=C(NC(=S)Nc1ccccc1N1CCCC1)c1ccc([N+](=O)[O-])cc1` is 21.1%.
With `CC(=O)Nc1ccc(S(=O)(=O)N2CCC(C(=O)O)CC2)cc1`, the activity change vs negative control was -3% (active).
As for `COc1ccc([N+](=O)[O-])cc1N(CC(=O)NCc1ccco1)S(C)(=O)=O`, the activity change vs negative control was 9.4%.
`Cc1cccc(N=Cc2cc(Br)cc(Cl)c2O)c1`: the activity change vs negative control was 61.7%.
The result for `COc1cccc([C@@H]2Oc3ccc(OC)cc3C(=O)[C@H]2OC(=O)NCc2ccc3c(c2)OCO3)c1` reads 2.3%.
The figure for `O=C(C1CC1)N1N=C(c2ccccc2)CC1(O)C(F)(F)C(F)(F)F` (stereo not given) is 7.3%; for `CC1=NN(c2nc(-c3ccccc3)cs2)C(=O)C1N=Nc1ccccc1` (stereo not given) it is -5% (active); for `COc1ccccc1C(=O)NNC(=O)C(=O)NCc1ccccc1` it is 41.8%.
The result for `S=c1nc(C2CCCCC2)[nH]c2ccccc12` reads 25.5%.
Regarding `COc1ccc(C(=O)CC(=O)C(=O)Nc2ccc(C)cc2Cl)cc1`, the activity change vs negative control was 39.7%.
The result for `Cc1cccc(NC(=O)CN2C(=O)S/C(=C\c3cccn3-c3cccc(C(=O)O)c3)C2=O)c1` reads 5.2%; that for `Cc1ccc(NC(=O)C(=O)NNC(=O)c2cccs2)cc1`, 83.8%.
The result for `CC(OC(=O)c1cc2c(s1)CCCCC2)C(=O)NC(N)=O` (stereo not given) reads -1.8% (active).
The figure for `C=CCn1c(=S)[nH]c2scc(-c3ccc(C)o3)c2c1=O` is 102%; for `O=C(CCN1C(=O)/C(=C\C=C\c2ccccc2)SC1=S)Nc1cccc(C(=O)O)c1` it is 0.8%; for `COc1cccc(CN(C)CC2CCCN(CCc3ccc(Cl)cc3)C2)c1OC` (stereo not given) it is -3.8% (active).
In the case of `CCCN(CCC)C(=S)NC(=O)c1ccc(-c2ccccc2)cc1`, the activity change vs negative control is 106%.
Consider `Cc1cccc(N2CCN(C(=O)CNC(=O)c3cccc([N+](=O)[O-])c3)CC2)c1C`, for which the activity change vs negative control was 1.9%.
The result for `Cc1cc(N2C(=O)C(O)=C(C(=O)c3cccs3)C2c2ccccc2)no1` (stereo not given) reads -1.4% (active); that for `CCOC(=O)C1CCN(S(=O)(=O)c2cccc3nonc23)CC1`, 20.3%; that for `Cc1ccc(C(=O)CC(=O)c2cccc(F)c2)c(O)c1`, 7.2%.
The result for `COc1ccc(NS(=O)(=O)c2ccc3ccccc3c2)c2ncccc12` reads 2%; that for `C/C(=N\NC(=O)c1cc2ccccc2cc1O)c1cc2ccccc2o1`, 112%; that for `C/C(=N\NC(=O)c1cc2ccccc2cc1O)c1ccc(C)o1`, 53.8%.
The figure for `S=c1nc(Cc2ccc(Cl)cc2)[nH]c2ccccc12` is 51.9%.
`CNC(=S)Nc1sc2c(c1C(=O)OC)CCC2`: the activity change vs negative control was 31.9%.
The figure for `S=c1nc[nH]c2c1sc1nc(N3CCOCC3)c3c(c12)CCCC3` is 74.9%; for `CCn1nnnc1SCC(=O)N1c2ccccc2Sc2ccccc21` it is 5.3%; for `Cc1ccc2cc(CCNC(=O)C(=O)c3c(C)[nH]c4ccccc34)c(=O)[nH]c2c1` it is 0.8%.
The result for `CCOc1ccc(C(=O)N/N=C/c2cc([N+](=O)[O-])cs2)cc1` reads 5.6%.
The figure for `COc1ccc(C(=O)NNC(=O)C(=O)Nc2ccc(C)cc2)cc1` is 36.9%; for `CCOC(=O)C(=CNc1ccc(OC)cc1[N+](=O)[O-])C(=O)OCC` it is 13.9%; for `CC(=O)c1c(N)[nH]c(-c2ccccc2)nc1=S` it is 22.9%.
`Cc1ccc(C(=O)CC(=O)COc2ccc(Cl)cc2C)cc1`: the activity change vs negative control was 13.2%.
The result for `O=C(COc1ccc(Cl)cc1Cl)NC(=S)N1CCCc2ccccc21` reads 0.8%.
The figure for `O=C(NC(=S)N(CCc1ccccc1)CCc1ccccc1)c1ccco1` is 67.4%.
The result for `COc1ccc(S(=O)(=O)Nc2cccnc2)cc1` reads -2.7% (active).
Take `c1ccc2c(c1)c1ccccc1n1c(-c3ccc4c(c3)OCO4)nnc21`: the activity change vs negative control was 11.9%.
The figure for `Cc1ccccc1NC(=O)C(=O)NNC(=O)COc1ccc2ccccc2c1` is 48.1%.
